Screening results as filed in PubChem BioAssay.
An excerpt weighted towards active compounds, which were near 7.5% of everything screened.
Rab9 promoter act – activates the Rab9 promoter | Huh7 Rab9 promoter-luciferase reporter, luminescence, 24 h | AID 485297 | Potency, µM (highest dose often 9.22 µM), usual class: activators | 320,000 tested, 2.8% active; further: nearly all actives have a fitted effect of over 60% in size
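Using Huh7 cells stably transfected with Rab9 promoter–luciferase, compounds were incubated 24 h at 37 °C, 5% CO2; luciferase luminescence was read 10 min after reagent addition.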
SMN2 splice up – SMN2 splice variant enhancement | 210,000 tested, 2.8% active | HEK293 SMN2-luciferase splicing reporter, luminescence, 30-36 h | Potency, µM (highest dose often 46.1 µM), usual class: activators; further: nearly all actives have a fitted effect of over 55% in size
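HEK293 cells carry an SMN2 minigene-luciferase reporter in which exon 7 inclusion puts luciferase in frame. Cells were seeded at 2000 cells/well, attached for 10-12 hours, then exposed to compounds for 30-36 hours at 37C before ONE-Glo luminescence.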
ELG1 genotoxic – inducers of genotoxicity in HEK293T ELG1-luciferase cells; Potency, µM (top dose mostly 46 µM), usual class: activators; HEK293T ELG1-luciferase reporter, luminescence, 16 h; AID 504466; 330,000 tested, 1.3% active; further: nearly all actives have a fitted effect of over 60% in size
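Step 1: seed 2,000 HEK293T ELG1-luciferase cells per well. Step 2: add compound or DMSO, incubate 16 hr at 37 °C. Step 3: ONE-Glo, 30 min at room temperature, read luminescence.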
FLuc counter – counter-screen for miR-21 project: firefly luciferase inhibitors or activators; 360,000 tested, 6.9% active; Potency, µM (titrated, usually from 57.5 µM), most hits filed as inhibitors; purified FLuc, Km substrates, luminescence inhibition; further: nearly all actives have a fitted effect of over 55% in size
Target sequence (P08659 whole entry, looked up): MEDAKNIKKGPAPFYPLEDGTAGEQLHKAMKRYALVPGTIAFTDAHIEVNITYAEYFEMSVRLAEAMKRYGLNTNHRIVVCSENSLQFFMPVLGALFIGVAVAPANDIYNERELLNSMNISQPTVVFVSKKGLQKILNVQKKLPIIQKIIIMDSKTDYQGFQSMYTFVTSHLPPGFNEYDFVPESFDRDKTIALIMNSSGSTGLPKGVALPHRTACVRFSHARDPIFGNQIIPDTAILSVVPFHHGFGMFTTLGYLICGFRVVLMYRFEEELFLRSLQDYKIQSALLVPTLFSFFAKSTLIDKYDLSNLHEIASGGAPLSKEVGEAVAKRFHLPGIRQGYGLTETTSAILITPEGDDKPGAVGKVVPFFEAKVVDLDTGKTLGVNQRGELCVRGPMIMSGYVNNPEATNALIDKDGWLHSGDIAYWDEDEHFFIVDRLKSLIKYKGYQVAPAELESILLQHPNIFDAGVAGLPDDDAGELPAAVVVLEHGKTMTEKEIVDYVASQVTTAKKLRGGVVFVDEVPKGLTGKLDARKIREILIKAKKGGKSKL
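Purified P. pyralis luciferase, 10 nM final, with Km-level 10 uM D-luciferin and 10 uM ATP in 50 mM Tris acetate pH 7.5, 10 mM Mg acetate, 0.01% Tween-20, 0.05% BSA; 6-point qHTS titration about 60 µM downward; luminescence read.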
Luc counter – counter-screen: inhibitors of Kinase-Glo firefly luciferase; Q27757; Kinase-Glo luciferase, ATP luminescence, 8 min; Potency, µM (doses to about 38.3 µM), most hits filed as inhibitors; 200,000 tested, 0.28% active; AID 1379; further: nearly all actives have a fitted effect of over 60% in size
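Kinase-Glo luciferase light output from ATP and luciferin was measured with 10 uM ATP, within the enzyme's linear range. Buffer: 50 mM imidazole pH 7.2, 50 mM KCl, 7 mM MgCl2, 0.01% Tween 20, 0.05% BSA; luminescence read after 8 min at ambient temperature.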
NPC1 prom act – activators of NPC1 promoter | Potency, µM (highest dose often 9.22 µM), most hits filed as activators | Huh7 NPC1 promoter luciferase reporter, 24 h | 320,000 tested, 2.4% active; further: nearly all actives have a fitted effect of over 60% in size
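Compounds in DMSO were transferred onto Huh7 NPC1-luciferase reporter cells pre-incubated 2 h; after 24 h at 37 °C, Amplite reagent was dispensed and luminescence recorded 10 min later.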
Hits are given with their value; – = inactive; ? = inconclusive; · = no result given; [ ] = dose if it differs, or a comment. The call rests on the fitted dose curve; in most records, active means well fitted curve in the direction sought with a large enough effect; inconclusive means small, poorly fitted or top-dose-only effect, or another doubt; inactive means no such curve, though single readings can be large; an effect the other way counts as inactive or inconclusive.

SMILES	Rab9 promoter act	SMN2 splice up	ELG1 genotoxic	FLuc counter	Luc counter	NPC1 prom act
CCOC(=O)c1sc(N/N=C/c2cc(Br)c(O)c(OC)c2)nc1C	–	·	–	?	·	–
N#CCn1cnc2sc(-c3ccccc3)cc2c1=O	–	–	–	–	–	–
COc1ccccc1-n1nnnc1SC(C)C(=O)NC1CCCC1 (stereo not drawn)	–	·	–	–	·	–
COc1ccc(N=CC2=C(O)c3ccccc3C2=O)cc1	0.316µM	3.98µM	?	0.151µM	4.47µM	0.708µM
COc1ccc(C(CC(=O)c2ccc(O)cc2)S(=O)(=O)c2ccc(C)cc2)cc1 (stereo not drawn)	–	–	?	9.5µM	–	?
CCOc1ccc(N=C(C)C2=C(O)c3ccccc3C2=O)cc1	1.3µM	·	?	1.3µM	·	0.79µM
CC1=NN(c2ccccc2)C(=O)C1C(=O)c1ccccc1 (stereo not drawn)	–	–	–	–	–	–
CN1CCc2nc(N)nc(-c3nc(N)nc4c3CN(C)CC4)c2C1	·	–[9.22 µM]	·	·	–[7.66 µM]	·
O=c1c(=O)n(-c2ccccc2)ccn1Cc1c(F)cccc1Cl	·	·	·	–	·	·
CCOC(=O)c1sc2nc3c(cc2c1N)COC(C(C)C)C3 (stereo not drawn)	?	–	0.13µM	0.12µM	–	0.79µM
CCOc1ccc(-n2ccn3c(CC(C)CC(=O)O)nnc3c2=O)cc1 (stereo not drawn)	·	–	·	–	·	·
O=C(CSc1nnc(-c2ccccn2)o1)Nc1ccccc1	2.5µM	11µM	?	–	–	2.5µM
O=C1c2ccccc2C(=O)N1CCSc1ccccc1	?	?	12µM	4.3µM	–	2.8µM
O=C(/C=C/Nc1ccccc1)c1ccc(Cl)cc1Cl	0.5µM	·	0.92µM	0.38µM	·	0.35µM
O=C(Nc1cccc(-c2cn3ccccc3n2)c1)c1cccc(Cl)c1	–	–	–	2.4µM	–	–
CCOC(=O)c1ccc(CC(=O)c2ccc(O)cc2O)o1	–	–	–	–	–	–
O=C(CSc1nc2nn(-c3ccccc3)c(=O)c-2c2n1CCCCC2)c1ccc(O)c(O)c1	–	·	–	–	·	–
Oc1ccc(O)c(Cc2nc3ccccc3s2)c1	–	–	–	?	–	–
C#CCn1c(C2CC(=O)N(c3ccc(OC)cc3)C2)nc2ccccc21 (stereo not drawn)	·	–	·	–	·	·
CCC1CCCCN1C(=O)CSc1nnc(-c2ccco2)o1 (stereo not drawn)	3.2µM	?	?	15µM	–	?
O=C(Nc1ccc2c(c1)OCO2)c1cc2nc(C3CC3)cc(C(F)(F)F)n2n1	–	–	–	–	–	–
O=C(COc1ccccc1)NNC1=NS(=O)(=O)c2ccccc21	–	–	–	24µM	–	–
CCc1ccc(OC(=O)c2cccnc2)cc1	–	·	–	10.7µM	·	–
O=C(Oc1ccccc1-c1csnn1)c1cccs1	–	–	–	–	–	–
CCc1cc(C)cc(OCCNC(=O)c2cncc(Br)c2)c1	–	–	–	–	–	–
SMILES	Rab9 promoter act	SMN2 splice up	ELG1 genotoxic	FLuc counter	Luc counter	NPC1 prom act
CC1(C)OC(=O)C(=Cc2ccc(-c3ccc(Cl)c(C(=O)O)c3)o2)C(=O)O1	–	–	–	15µM	–	–
C(=C\c1nc2ccccc2[nH]1)/c1ccccc1	0.4µM	0.28µM	?	0.3µM	3.5µM	0.18µM
CC(=O)Nc1ccc(NC(=O)COc2cc(O)c3c(c2)OC(C)(C)CC3=O)cc1	–	·	–	21µM	·	–
O=C(Cn1nnc(-c2ccccc2)n1)N1CCCCC1	?	·	?	–	·	–
COc1cc(C)c(C)cc1S(=O)(=O)Nc1cccc(-c2ccc(N3CCOCC3)nn2)c1	·	·	·	27µM	·	·
COCCn1c(=O)c(-c2cc(F)cc(F)c2)nc2cnc(Nc3cccc(OC)c3)nc21	·	–	·	·	–	·
O=C(Nc1nccs1)c1ccc(N2C(=O)[C@@H]3[C@H](C2=O)[C@H]2C=C[C@@H]3C2)cc1	3.5µM	·	?	27µM	·	2.5µM
CCOc1ccc2nc(N3CCCC(C(=O)NCCCN4CC(C)CC(C)C4)C3)sc2c1 (stereo not drawn)	0.891µM	·	–[9.26 µM]	?	·	–
COc1ccccc1-c1nnc(SCC(=O)N2CCCCC2)o1	–	·	–	–	·	–
COc1ccc(NC(=O)CS(=O)CC(=O)Nc2cccc3cccnc23)cc1 (stereo not drawn)	–	·	–	–	·	–
CCOC(=O)c1cnc(Nc2ccccc2)nc1C(F)(F)F	–	·	–	23.9µM	·	–
CS(=O)(=O)c1ccc(Cn2c3c(c4cc(F)cc(F)c42)CCC[C@H]3CC(=O)O)cc1	·	·	·	·	–	·
Cc1ccc(-c2csc(NC(=O)c3cccc(N4C(=O)CCC4=O)c3)n2)o1	–	–	–	9.5µM	–	–
Nc1ccccc1Oc1ccc2ccccc2c1	–	–	–	?	–	–
CC[n+]1cccc(-c2nc3ccccc3s2)c1	–	–	–	26.9µM	–	–
CCOC(=O)c1ccc(Nc2cc(-c3ccccc3)nc(C)n2)cc1	·	·	·	–	·	·
CCN=c1scc(-c2ccco2)n1/N=C/c1ccc(OC)c(O)c1	·	?	·	5.36µM	–	·
Cc1cc(C(=O)COc2cccc([N+](=O)[O-])c2)c(C)n1C1CC1	3.2µM	·	?	2.4µM	·	2.2µM
CC(C)(C)c1ccc(C(=O)N2CCCN(C(=O)c3ccc(C(C)(C)C)cc3)CC2)cc1	–	–	–	–	–	–
Clc1ccc(SCc2cn3ccccc3n2)cc1	2.5µM	11µM	?	9.5µM	–	?
O=C(Nc1nnc(/C=C/c2ccccc2)s1)c1ccco1	–	·	–	12µM	·	–
Cc1ccc(-c2cnn(-c3cccc(C(F)(F)F)c3)c2N)cc1	4µM	–	?	7.6µM	–	?
Cc1ccc(/C=C/C(=O)Nc2ccc(S(=O)(=O)Nc3onc(C)c3C)cc2)cc1	–	·	–	15µM	·	–
O=C(/C=C/c1ccc2ccccc2n1)N1CCN(c2ccccc2)CC1	–	–	–	–	–	–
N#C/C(=C\c1c[nH]c2ccccc12)C(=O)NCC1CCCO1 (stereo not drawn)	–	·	?	17µM	–	–
CCCCNC(=O)C1CC(c2cccc(F)c2)=NO1 (stereo not drawn)	?	·	?	15.1µM	·	?
COc1ccc(C(=O)Cn2nnc(-c3ccccc3F)n2)cc1	–	·	–	15.1µM	·	–
CC(C)Oc1ccc(C2CC(=O)N(c3cccc(C(=O)O)c3)C2=O)cc1 (stereo not drawn)	–	–	?	17µM	–	–
